The record followed here is PMC7819943, “Rice protein-binding microarrays: a tool to detect cis-acting elements near promoter regions in rice”.

Over roughly 68,000 sequences, “fluorescence intensity (a.u.)” has its median near 9,100; the highest 2% begin near 16,000. The entries come from a sample that favours the highest values as a whole.

Sequence of OsWRKY34 (Q0JBA9 entry or part of it): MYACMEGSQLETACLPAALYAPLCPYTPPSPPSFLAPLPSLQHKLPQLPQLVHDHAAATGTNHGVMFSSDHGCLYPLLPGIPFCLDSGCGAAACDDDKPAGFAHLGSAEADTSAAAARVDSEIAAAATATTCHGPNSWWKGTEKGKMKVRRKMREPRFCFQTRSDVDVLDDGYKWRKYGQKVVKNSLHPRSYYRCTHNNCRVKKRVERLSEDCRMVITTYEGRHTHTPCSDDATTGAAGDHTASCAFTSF

For the assay, the target named is OsWRKY34 (Oryza sativa, UniProt Q0JBA9 1-250). As to the kind of experiment: protein-binding microarray (RPBM); PBS, 2% BSA, 51.3 ng/ul salmon testes DNA, 50 uM zinc acetate, 200 nM TF, 25 C, 1 h; high values mean tight binding. The note with it: protein: recombinant; tags: N-terminal polyhistidine and DsRed monomer fusion (pET32a); label: CyDye5-dUTP incorporated in the synthesized complementary strand; 3' TTTTT single-stranded linker to array surface; dsDNA, one strand shown. An outline of the steps:
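Per-feature fluorescence intensity (arbitrary units), read on an Axon 4000B scanner, is the binding signal. Transcription factors carrying an N-terminal polyhistidine tag and DsRed fusion were expressed in E. coli BL21-CodonPlus and purified on Ni–NTA. A custom Agilent array, made double-stranded by primer extension with Cy5-dUTP and blocked with 2% BSA, was incubated with 200 nM protein in PBS, 2% BSA, salmon testes DNA and 50 µM zinc acetate at 25 °C for 1 h and then washed.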
Take “AAATCATTTAGAAACACAACCTTTTCCACTGTTCAGGATTCGGAGTCACCTAGTGCAG”: the binding signal was 8030 fluorescence intensity (a.u.).

On to “TTCACCCCGCTGCTCCGACGTCCTAGCCATCGCCGCCGCCCGGAGTCACCTAGTGCAG”, for which the binding signal is 8600 fluorescence intensity (a.u.).

Consider “CTGCCGCTCTGGTTCTCCAACTCTGCATACATATACCTCTCGGAGTCACCTAGTGCAG”, for which the binding signal is 12000 fluorescence intensity (a.u.).

Take “GGGATTTTGTGTTTTTGGTTTTTCTGGAGGGTGCAGAAGGCGGAGTCACCTAGTGCAG”: the binding signal was 14700 fluorescence intensity (a.u.).

In the case of “CTACCAACCTGTTCATCATGGCCCGACTCCATTCATGTCACGGAGTCACCTAGTGCAG”, the binding signal is 10300 fluorescence intensity (a.u.).

In the case of “TTTGTGGGTGGTTTTGGGCTAAAGATTCCGTTTCTTTCGACGGAGTCACCTAGTGCAG”, the binding signal is 9250 fluorescence intensity (a.u.).

Turning to “CTCAACCTCTCGGTCGTCGGCCTCGTCCTCCGGGCCGGCACGGAGTCACCTAGTGCAG”, the binding signal is 12000 fluorescence intensity (a.u.).

Consider “TGCCAAGGACTGCATCTTCATCATTGCCTGGGTGTCCACCCGGAGTCACCTAGTGCAG”, for which the binding signal was 8700 fluorescence intensity (a.u.).

In the case of “GTCTCCATTGCACCCACGTTGGATCCGCCCTTGCACATGGCGGAGTCACCTAGTGCAG”, the binding signal is 8470 fluorescence intensity (a.u.).

As for “TTTTTCTCCCCAGATTGCTGTGCACGGATTTGCCGTAAGACGGAGTCACCTAGTGCAG”, the binding signal was 8360 fluorescence intensity (a.u.).

For the sequence “GCCTGCTATTGTACCTGCTTTAATATAGCCAACCTACTATCGGAGTCACCTAGTGCAG”, the binding signal was 8330 fluorescence intensity (a.u.).

As for “ACCGCACAGAGAGGGAGGAGGCGGGGAGGACGGTGAGGGGCGGAGTCACCTAGTGCAG”, the binding signal is 10500 fluorescence intensity (a.u.).

As to “GACATATTTTTTTCTCCTCTCTTTTTTCATTTGTTTTTTTCGGAGTCACCTAGTGCAG”, the binding signal was 11600 fluorescence intensity (a.u.).

As for “TTGGTTGATTTTGATTGCTTTGCTCCTTTTCTGACTTGCTCGGAGTCACCTAGTGCAG”, the binding signal was 9410 fluorescence intensity (a.u.).

Regarding “CCCAAAGTATTGATCGTTTTTGTTTATCATTTTGCTGGATCGGAGTCACCTAGTGCAG”, the binding signal was 10300 fluorescence intensity (a.u.).

With “ATTTGTTGTTTCATTTGTATTGTTTTGTGTTGGTTTATGTCGGAGTCACCTAGTGCAG”, the binding signal is 8940 fluorescence intensity (a.u.).

For “AATCGCCGTTCTAGCTTTTTGGTCTTGGTCTTTTTTTATCCGGAGTCACCTAGTGCAG”, the binding signal was 21400 fluorescence intensity (a.u.).

Take “GGCTATCGGTGGGTGGGTGGGGTGTACTACTCCCCTATAACGGAGTCACCTAGTGCAG”: the binding signal is 22200 fluorescence intensity (a.u.).

“TATTGTGTACTACATCTTTTATTATTTCTTTCAAATTTCACGGAGTCACCTAGTGCAG”: the binding signal is 10500 fluorescence intensity (a.u.).

Consider “AGTGCTGGAGGAGGGAGGCGGGGAGGGGAGCCATCAGCCACGGAGTCACCTAGTGCAG”, for which the binding signal is 17300 fluorescence intensity (a.u.).

“TGACTTTTTAGCATATGTTTGACCGTTCGTCTTATTCAAACGGAGTCACCTAGTGCAG”: the binding signal was 13600 fluorescence intensity (a.u.).

Consider “TTGGTTAGTTGCCACTCTCTCTCGCCGTGACCCTTTTTTACGGAGTCACCTAGTGCAG”, for which the binding signal is 20600 fluorescence intensity (a.u.).

With “TGACGCCGTTGACTTTTTTAAACATGTTTGATCGTTCGTCCGGAGTCACCTAGTGCAG”, the binding signal was 35900 fluorescence intensity (a.u.).

As to “GCGGAGGAAAGGTGGGGTGGTAAAAAACGGAAAAACCGGACGGAGTCACCTAGTGCAG”, the binding signal was 8960 fluorescence intensity (a.u.).

Regarding “GTGGCTGCGTGTGGTGGCGTTGCACGGCTCGGGTGGGCTCCGGAGTCACCTAGTGCAG”, the binding signal was 8660 fluorescence intensity (a.u.).

As to “TCTCTCTCACTCTTCCGGTCTTCCCTGGGCAGGCTAGCCGCGGAGTCACCTAGTGCAG”, the binding signal is 8840 fluorescence intensity (a.u.).

For the sequence “GGCAATCCGGTGCTCCTTGTCTGAACTCTCTCAATCTCAACGGAGTCACCTAGTGCAG”, the binding signal is 8040 fluorescence intensity (a.u.).

For “CAGACCTGGAGGTTGTTGCCCTTGATGTGCGCCCAGATGACGGAGTCACCTAGTGCAG”, the binding signal is 8470 fluorescence intensity (a.u.).

As for “GCTCTAACACACCTTCATCATGCATGCATATGTGCTATTTCGGAGTCACCTAGTGCAG”, the binding signal was 8080 fluorescence intensity (a.u.).

As for “GGAGTATATAAATATATATATTAAATACAACTCTAGACTACGGAGTCACCTAGTGCAG”, the binding signal is 26700 fluorescence intensity (a.u.).

For “GCTTGTTGTGGGCTGTGGACTGGGTGTGTGTGTGTGCTTTCGGAGTCACCTAGTGCAG”, the binding signal was 9420 fluorescence intensity (a.u.).

As to “TTCAAAATATTTGACACCGTTGACTTTTTAGTACGTGTTTCGGAGTCACCTAGTGCAG”, the binding signal was 18200 fluorescence intensity (a.u.).

In the case of “TCTTCGCAACTCCAAACTTCCCGAGCATCTTATCTTTGCACGGAGTCACCTAGTGCAG”, the binding signal was 8990 fluorescence intensity (a.u.).

For “GTCCAAGTTTGCCTTTCTCACTGGGGAGCGGGTGGGCTGTCGGAGTCACCTAGTGCAG”, the binding signal was 21000 fluorescence intensity (a.u.).

Regarding “TTTTTAGTACATGTTTGACCGTTCGTCTTATTCAAAAAATCGGAGTCACCTAGTGCAG”, the binding signal was 10700 fluorescence intensity (a.u.).

With “GCTTCGGCCCAACAACATTCCACTCGGCCCAACAACCACCCGGAGTCACCTAGTGCAG”, the binding signal is 9750 fluorescence intensity (a.u.).

As for “ACGTCCAAATCACATTATATCAGTTCCTGTTTGTAACCGCCGGAGTCACCTAGTGCAG”, the binding signal was 8550 fluorescence intensity (a.u.).

Regarding “CACACACACCCTGTCGAGCGAATATGCATGTCTTCTCAAGCGGAGTCACCTAGTGCAG”, the binding signal was 8960 fluorescence intensity (a.u.).

As to “CTGATGGTGTTGGTGATGGTGGTGCGGGTGCGGCAGTTGACGGAGTCACCTAGTGCAG”, the binding signal was 13200 fluorescence intensity (a.u.).

In the case of “ATATATATATATATATATATATATATATATAGTGGAATGACGGAGTCACCTAGTGCAG”, the binding signal was 12300 fluorescence intensity (a.u.).

Turning to “TGCCGTTGATTTTTTTTTAAACATGTTTGACCGTTCGTCTCGGAGTCACCTAGTGCAG”, the binding signal is 14900 fluorescence intensity (a.u.).

As for “ATCTCCGGCGTTTTTCAACCGTATGGCAATGATCATCCTTCGGAGTCACCTAGTGCAG”, the binding signal was 11100 fluorescence intensity (a.u.).

Regarding “GTTCCCAACGGTCACCTCGTCGTCGTTGCCAAATCTGCCACGGAGTCACCTAGTGCAG”, the binding signal is 8670 fluorescence intensity (a.u.).

For “CAGCAGCGGCGGCGGCGGCGGCGGCGGGGTGGTGGAACCTCGGAGTCACCTAGTGCAG”, the binding signal was 9080 fluorescence intensity (a.u.).

Turning to “GGAGGGGACGACGATGGTGGGGTGGGTGGTGTCCGGGGTGCGGAGTCACCTAGTGCAG”, the binding signal was 19100 fluorescence intensity (a.u.).

On to “CTCCGTTTGTAAATATTTGACGCCGTTGACTTTTTAAAATCGGAGTCACCTAGTGCAG”, for which the binding signal was 22700 fluorescence intensity (a.u.).

For “GTATTATGGGTGGAGGCGGGCGGCTGAGCTGTTCCTGGGCCGGAGTCACCTAGTGCAG”, the binding signal is 8880 fluorescence intensity (a.u.).

On to “CCTATATCATCCTTTGATAAGATCGACTGTTTGCTATTTACGGAGTCACCTAGTGCAG”, for which the binding signal was 9940 fluorescence intensity (a.u.).

As to “TTGAGTTGTGTTCTTGGTTGGGGAGGAGGAGGAGGAGATGCGGAGTCACCTAGTGCAG”, the binding signal is 15100 fluorescence intensity (a.u.).

With “ATCTTTCTTATGCTGGCCATGATCTATGTTGCTGTTTTTGCGGAGTCACCTAGTGCAG”, the binding signal is 17700 fluorescence intensity (a.u.).

In the case of “TCCTGTTTAAAGTTTTTTTTTGTGATTTTTAGATAAAAAACGGAGTCACCTAGTGCAG”, the binding signal was 9030 fluorescence intensity (a.u.).

Turning to “CGCCGCCCATCTTGTCCCAATTCGGCTCCTATAAATTTCCCGGAGTCACCTAGTGCAG”, the binding signal is 8750 fluorescence intensity (a.u.).

Take “GTGGGTGTTTGCGAGCTTTTGTTCGTATGCTTTTTTACTTCGGAGTCACCTAGTGCAG”: the binding signal is 9960 fluorescence intensity (a.u.).

With “CCAGTGAATTACATTTTTGCCCGATCCCGTCGCGAACTCCCGGAGTCACCTAGTGCAG”, the binding signal was 8750 fluorescence intensity (a.u.).
